Results on 64 compounds are retold here after PubChem BioAssay AID777 (Sanford-Burnham Center for Chemical Genomics, 2007).

Among all 96,000 compounds or so, about 19,000 (20%) were called active. The list is a sample of the results. A number with no mark means an inactive call.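 Rule for the calls: active = blocking of liver enzyme CYP2C9 beyond about 50% at 5 µM (limit read from the data); inactive = the rest.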

For this experiment, the target named is Cytochrome P450 2C9 (Homo sapiens) (UniProt P11712). Kind of experiment: blockers of cytochrome P450 2C9 activity – biochemical, luminescence, ADME assay, primary screen (AID 777). The following applies: CYP2C9 Supersomes, luciferin-H conversion, at 5 µM, active compounds read high.
Sequence of Cytochrome P450 2C9 (Homo sapiens) (P11712 whole entry, looked up): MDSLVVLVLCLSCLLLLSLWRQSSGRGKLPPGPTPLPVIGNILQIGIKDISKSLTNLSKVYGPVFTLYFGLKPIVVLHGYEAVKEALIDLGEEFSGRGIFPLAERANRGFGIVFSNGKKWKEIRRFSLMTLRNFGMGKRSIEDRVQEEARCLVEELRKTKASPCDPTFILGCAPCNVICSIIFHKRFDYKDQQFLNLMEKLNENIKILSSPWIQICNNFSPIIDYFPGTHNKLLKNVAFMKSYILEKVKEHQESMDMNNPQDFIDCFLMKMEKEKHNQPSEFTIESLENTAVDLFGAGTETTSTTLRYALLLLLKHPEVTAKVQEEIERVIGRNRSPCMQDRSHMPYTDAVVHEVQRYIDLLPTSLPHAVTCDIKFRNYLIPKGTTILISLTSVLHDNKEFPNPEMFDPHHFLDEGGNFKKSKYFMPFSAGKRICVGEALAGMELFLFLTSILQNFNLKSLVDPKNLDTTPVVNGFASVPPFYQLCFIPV
As usually defined, the inhibition is the drop in the measured response relative to a control, in per cent. As for `COCCCn1c(CCC(=O)O)ccc1-c1ccc(F)cc1`, the inhibition was 39.8%.
As to `CCCCc1nnc(NC(=O)CSc2nc(C)cc(=O)[nH]2)s1`, the inhibition is 14%.
`CCOc1cccc(SCc2noc(C(=O)NC(C)C)c2C(=O)O)c1`: the inhibition is 73.7% (active).
Under `Cc1ccc(N2CCN(S(=O)(=O)N(C)C)CC2)cc1Cl` stands 11%; under `CCCCCCOC(=O)NCC(O)c1ccccc1` (centres undefined), 23.8%; under `N#Cc1c(N)n(CCOC(=O)c2ccc(Cl)cc2)c2nc3ccccc3nc12`, 14.9%.
Regarding `CC1(C)CC(=O)C2=C(C1)NCN(CCCN1CCOCC1)C2`, the inhibition is 3.8%.
Consider `O=C(CC1CCCCC1)Nc1c2c(nn1-c1ccc(F)cc1)CS(=O)(=O)C2`, for which the inhibition is -6.5%.
`COC(=O)c1cc(C(=O)CSc2nc(C)cc(C)n2)ccc1O`: the inhibition is 6%.
As to `Cn1c(C(=O)OC(C(=O)NC2CCCCC2)c2ccccn2)cc2sccc21` (centres undefined), the inhibition was -7.2%.
`CCOC(=O)N1CCN(S(=O)(=O)c2cc3c(cc2C)NC(=O)CO3)CC1`: the inhibition is -21.5%.
For the compound `O=C(NC(Nc1nc2ccc([N+](=O)[O-])cc2s1)(C(F)(F)F)C(F)(F)F)c1ccccc1`, the inhibition was 97.4% (active).
Consider `CC(C)(CCl)C(=O)Nc1ccc(Sc2ccc(F)cc2)cc1`, for which the inhibition was 84.9% (active).
Regarding `CCC(C(=O)N1CCOCC1)n1c(C(=O)OC)cc2occc21` (centres undefined), the inhibition was 12.8%.
On to `CN(c1ccc(C(=O)NCCC2=CCCCC2)cc1)S(C)(=O)=O`, for which the inhibition is -11.3%.
With `O=C(c1cccs1)N1CCCC(c2nc(-c3ccc(F)cc3)no2)C1` (centres undefined), the inhibition is 76.9% (active).
`O=C(c1ccccc1)N1CCN(c2ccc([N+](=O)[O-])c(NCc3ccco3)c2)CC1`: the inhibition is 87.1% (active).
For the compound `Cc1ccc(-c2nnn(CC(=O)N(CCO)C(C(=O)NC(C)(C)C)c3ccncc3)n2)cc1` (centres undefined), the inhibition is 76.1% (active).
As to `CCN(CC)CCNC(=O)C1c2ccccc2C(=O)N(C)C1c1cn(C)c2ccccc12` (centres undefined), the inhibition was 1.7%.
On to `NS(=O)(=O)c1ccc(NS(=O)(=O)/C=C/c2ccccc2)cc1`, for which the inhibition was 47.3%.
`N#C/C=C1\Sc2ccccc2C(=O)N1CC(=O)N1CCN(S(=O)(=O)c2ccccc2)CC1`: the inhibition is -15.4%.
`O=C(CCl)NNc1cccc(Cl)n1`: the inhibition is 10.1%.
As to `CCCCNC(=O)CCn1c(=S)[nH]c2cc3c(cc2c1=O)OCO3`, the inhibition is 36.3%.
As to `O=C(CSCc1ccc([N+](=O)[O-])cc1)Nc1cccc(C(=O)Nc2ccccc2C(=O)O)c1`, the inhibition is 93.9% (active).
`COC(=O)CSc1nnc(-c2cccnc2)o1`: the inhibition was -12.9%.
Regarding `O=C(NCCCNCc1ccccc1)c1ccc(/C=N/O)nc1`, the inhibition is -11.5%.
On to `CC(C)(C)C(=O)CCN1C(=O)C2(OCCO2)c2ccccc21`, for which the inhibition was 7.8%.
For `Cc1ccc(SC(=O)COc2ccc(C)c(C)c2)cc1` the value was 13.5%; for `CCC(c1nnnn1Cc1ccccc1)N(Cc1cc2cc(OC)ccc2[nH]c1=O)CC1CCCO1` (centres undefined), 66.2% (active).
For `Cc1ccc(CNC(=O)C2CCCN(S(C)(=O)=O)C2)cc1` (centres undefined) the value was -3.4%; for `CN1C(=O)c2ccc(NC(=O)c3c(F)c(F)c(F)c(F)c3F)cc2C1=O`, -24%.
As for `CCn1c(Cc2ccccc2)nnc1SCC(=O)Nc1ccccc1`, the inhibition is 4%.
For the compound `O=C(OC1CCOC1=O)c1ccc(-c2nc3ccccc3s2)s1` (centres undefined), the inhibition was 4.9%.
For `Cc1ccc(NC(=O)Nc2ccc3oc(C)nc3c2)cc1` the value was 8.7%; for `COc1ccc(C(C(O)C(=O)c2c[nH]c3ccccc23)N2CCN(c3ccccc3)CC2)cc1` (centres undefined), 26.9%; for `S=C1NC(c2ccccc2)=NCN1c1ccc(Br)cc1`, 19.4%.
For `O=C1OC(NC(=O)c2ccccc2)C(N2CCOCC2)=C1Cl` (centres undefined) the value was -6.9%; for `Cc1cccc(NC(=O)Nc2cccc(Oc3c(F)c(F)c(F)c(F)c3F)c2)c1`, 20.6%.
For `Cc1cccc(N2C(=O)c3cccnc3C2=O)c1`, the inhibition is 3.1%.
For `CCn1c(=N)c(S(=O)(=O)c2ccc(F)cc2)cc2c(=O)n3ccccc3nc21` the value was -0.6%; for `CCNc1nc(NCC)nc(N(C)n2cnnc2)n1`, 15.7%; for `c1ccc(-c2nccc(-c3ccc(-n4cnc5ccccc54)cc3)n2)nc1`, 22.6%.
Turning to `Cc1ccc(/C=N/NC(=O)Cn2nc(C)c(Br)c2C)o1`, the inhibition was 23.7%.
On to `CN(c1nc2ccccc2n2c(-c3ccco3)nnc12)S(=O)(=O)c1ccccc1`, for which the inhibition was 15.3%.
Under `Cc1noc(NS(=O)(=O)c2ccc(N3CC(O)=C(c4ccccc4)C3=N)cc2)c1C` stands 3.3%.
In the case of `CCOCCCNC(=O)c1c[nH]c2cc(C)ccc2c1=O`, the inhibition is -8.1%.
As for `COC(=O)c1cc(C(=O)OC)cc(N2C(=O)CC(N3CCN(c4ccccc4)CC3)C2=O)c1` (centres undefined), the inhibition is 49%.
For `COc1ccc(N(CC(=O)N/N=C/c2cccc3c2OCCO3)S(=O)(=O)c2ccc(NC(C)=O)cc2)cc1` the value was 76.1% (active); for `COc1ccc(CC(=O)Nc2ccc(-c3nnc(-c4ccccc4)o3)cc2)cc1`, 19%; for `CCCCCNC(=O)Cc1ccc(OC)cc1`, 14.9%.
Take `Cn1nc(C(F)(F)F)c2cc(NC(=O)OCC(C)(C)C)sc21`: the inhibition is -4.4%.
Regarding `CCOC(=O)N1CCN(C(=O)c2cc3c(ccc4ccccc43)oc2=O)CC1`, the inhibition was 45.9%.
`O=C(Nc1ccc(Cl)cc1)N1CCc2[nH]c3ccccc3c2C1`: the inhibition is 14.2%.
Regarding `O=C(OCC(=O)c1cccs1)C1=COCCO1`, the inhibition is 0.5%.
As to `CCCC(=O)Nc1cc(OCC)c(NC(=O)NC2CCCCC2)cc1OCC`, the inhibition is 4.7%.
In the case of `CCCCN=C(N)/C(C(=O)OCC)=C(\O)c1ccc(OC)cc1`, the inhibition is 20.5%.
In the case of `Cc1[nH]c2ccccc2c1C(=O)CSCC(=O)O`, the inhibition is -30.3%.
Under `COC(=O)c1cc(NC(=O)CN2CCC(C(N)=O)(N3CCCCC3)CC2)cc(C(=O)OC)c1` stands 13.2%.
Consider `Cc1ccc(S(=O)(=O)N(c2cccc(C)c2)C2CCS(=O)(=O)C2)cc1` (centres undefined), for which the inhibition is 7.2%.
In the case of `Cc1c(Br)cc(C(=O)N2CCCCCC2)c(C)c1C`, the inhibition was -38.3%.
With `N#Cc1nc(Cc2ccccc2)oc1NCCc1ccccc1`, the inhibition is 39.2%.
Under `CN(C)/C=C1/Nc2ccccc2C1=O` stands -8.2%.
For `C=CCn1c(SCC(=O)c2ccc(Br)cc2)nnc1C(C)NC(=O)Cc1ccc(OC)cc1` (centres undefined) the value was 30.7%; for `CNC(=S)N1N=C(c2ccccc2)CC1c1ccc(Br)cc1` (centres undefined), 69.6% (active).
